Here are results for 16 molecules from PubChem BioAssay (EPA / NIEHS).

Active and inactive are the calls of the source. Rule for the calls: active = hit-call score of the fitted dose curve at least 0.9, where 1 is the maximum; inactive = score below 0.9.

A short description of this test: CCTE_Shafer_MEA_acute_firing_rate_mean: CCTE's Neural Acute Assay for Mean Firing Rate, Shafer Lab (AID 2284009). The procedure:
CCTE_Shafer_MEA_acute assay is conducted using Axion Biosystems 48 well microelectrode array (MEA) plates and Maestro recording system. Each well of the MEA plate contains a grid of 16 microelectrodes embedded in the culture surface. Electrically active cells, such as neurons, can be cultured over the electrodes, and electrical activity in these cells can be recorded extracellularly. The spontaneous firing of neurons is captured from each electrode on a microsecond timescale providing both temporally and spatially precise data. […] The CCTE_Shafer_MEA_acute assay uses primary cultures of rat cortical neurons. As these cultures mature over time, neural networks develop functional activity and form cohesive networks in which electrical activity can be highly coordinated. Baseline 40-minute recordings are made on days post-plating 13 or 15, followed by a secondary 40-minute recording after chemical exposure.CCTE_Shafer_MEA_acute_firing_rate_mean is a component of the CCTE_Shafer_MEA_acute assay. It measures the frequency number of spikes (action potential firings) as the total number of spikes divided by the length of the recording in a microelectrode array (MEA) using Axion Biosystems Maestro 768 channel amplifier with the AxIS adaptive spike detector. The firing rate is divided by the number of electrodes to report a well-mean value. The recordings before and after chemical treatment are used to calculate a percent change in the mean firing rate in each well.Data from the assay component CCTE_Shafer_MEA_acute_firing_rate_mean was analyzed into 1 assay endpoint. This assay endpoint, CCTE_Shafer_MEA_acute_firing_rate_mean, was analyzed in the negative analysis fitting direction relative to DMSO as the negative control and baseline of activity. Using a type of functional reporter, gain or loss-of-signal activity can be used to understand electrical activity.
Spontaneous activity in the cortical cultures was recorded using an Axion Biosystems Maestro 768 channel amplifier and Axion Integrated Studios (AxIS) v1.8 (or later) software. The amplifier recorded from all channels simultaneously (gain = 1200 x; sampling rate = 12.5 kHz/channel): raw signals were filtered with a Butterworth band-pass filter (300-5000 Hz), which filters out slower local field potentials leaving only fast potentials, i.e., "spikes", arising from extracellular currents associated with action potentials (Pine 2006; Wheeler and Nam 2011). On-line spike detection of filtered signals was conducted with the AxIS adaptive spike detector, using a threshold of 8x the root mean squared (rms) noise on each channel. Any electrodes with rms noise levels greater than 5 uV were grounded (e.g., no data were recorded). Once grounded, an electrode was grounded for the duration of the experiment. All recordings were conducted at 37 C. Wells were deemed usable if on the day of the exposure >/= 10 electrodes were active (defined as >/= 5 spikes/min). On DIV 13 or 15, a minimum of three wells from one cortical culture preparation were treated with each compound (0.03-40 uM). Prior to recording baseline activity, each mwMEA plate was placed in the Maestro at 37 C and allowed to sit for 20 min while firing rates stabilized. Baseline activity (40 min) was recorded before the addition of each compound. An additional 40 min of spontaneous activity was recorded in the presence of each compound. Changes in network parameters relative to baseline were assessed following compound treatment.
Take `COc1cc(C=O)ccc1OC(=O)C(C)C`: the result was inactive. As to `CC(=O)[C@H]1CC[C@H]2[C@@H]3CC=C4C[C@@H](O)CC[C@]4(C)[C@H]3CC[C@]12C`, the AC50 was 5.37 nM (active). For the molecule `CN(C)C(=N)N=C(N)N`, the result was inactive. The same measure, in the same setting: in the case of `CCCCCCCCC=O` it was “inactive”.

As to `CC(=O)OCCC(C)CC(C)(C)C` (stereo unspecified), the molecule was called inactive.

As to `C=CCOC(=O)CCC1CCCCC1`, the outcome was inactive.

Regarding `CCC(=O)OCc1ccccc1`, the call was inactive. The same measure, in the same setting: then `C=C[Si](OCC)(OCC)OCC`, with “inactive”. As for `C[C@H]1C[C@@H]2[C@H]([C@@H](O)C[C@@]3(C)[C@H]2CC[C@]3(O)C(=O)CO)[C@@]2(C)C=CC(=O)C=C12`, the AC50 is 3 nM (active). Turning to `OC1OC[C@@H](O)[C@H](O)[C@H]1O` (stereo partly specified), the molecule was classed as inactive. With `CC(C)(COC(=O)c1ccccc1)COC(=O)c1ccccc1`, the molecule was classed as inactive. On the same count and under the same terms, then `CC[Si](OC(C)=O)(OC(C)=O)OC(C)=O`, with “inactive”. For `Nc1cc([N+](=O)[O-])ccc1O`, the molecule was called inactive. On the same count and under the same terms, then `Cc1cc(C2(c3cc(C)c(O)cc3C)OS(=O)(=O)c3ccccc32)c(C)cc1O`, with “inactive”. On the same count and under the same terms, in the case of `NCCNCCN` it was “inactive”; in that of `OC[C@H]1O[C@H](O[C@]2(CCl)O[C@H](CCl)[C@@H](O)[C@@H]2O)[C@H](O)[C@@H](O)[C@H]1Cl`, “inactive”.
